Source: PubChem BioAssay (NCI)
Compounds without any hit were thinned out: in the full panel of roughly 83,000, 20% have a hit.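 Testing used 96-well plates and a 48-hour single-concentration exposure. Example: -40 means 40% of the starting cells died.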 Unmarked numbers belong to inactive results. Calls of active or inactive are those of the source. How the source made its calls: active means growth percent below 10; inactive means the rest.

System: MDA-MB-435 melanoma
Experiment: NCI-60 one-dose screen, 48 h (100 = growth as untreated, 0 = no growth, -100 = all killed)
Settings: 10 µM unless noted

Row | Structure (SMILES) | growth
1 | CC1=C(C(=O)Nc2ccccc2)C(c2cccc3ccccc23)n2c(nc3ccccc32)N1 (configuration not stated) | 74.4%
2 | COc1ccc(NC(=O)CSc2nnc(-c3ccc(-c4nc5ccccc5[nH]4)cc3)o2)cc1 | 20.9%
3 | COc1cc2cc(C(=O)N3C[C@@H](CCl)c4c3cc(OC(=O)N(C)CCSSCCN3CCOCC3)c3ccccc43)[nH]c2c(OC)c1OC | -41.2% (active)
4 | CC(=O)C[n+]1cccc2c3ccccc3ccc21 | 84.6%
5 | CC[C@]12C=CCN3CC[C@]4(C(=C(C(=O)OC)C1)Nc1cc(OC)c([C@@H]5[C@H]6O[C@H]6[C@@]6(CC)CC(C(=O)OC)=C7Nc8cc(O)ccc8[C@@]78CCN5[C@@H]68)cc14)[C@@H]32 | -53.9% (active)
6 | Cc1ccccc1Nc1nnc(-c2c[nH]c3ccccc23)o1 | -47.2% (active)
7 | COc1cncc(-c2ccc3ncnc(N4CCc5ccc(Cl)cc54)c3c2)c1 | 53.6%
8 | Clc1ccc2c(NCCNC34CC5CC(CC(C5)C3)C4)ccnc2c1 | -72.3% (active)
9 | Cn1cc(-c2cc(N)n3nc(-c4c[nH]c5ccccc45)cc3n2)c2cc(Br)ccc21 | -79% (active)
10 | Cc1nn(-c2ccccc2)c2nc(C)n(CC(=O)N/N=C/c3cccc([N+](=O)[O-])c3)c(=O)c12 | 101%
11 | Cc1ccc(S(=O)(=O)Nc2ccc(-c3ccc4c(c3)NC(=O)/C4=C\c3ccc[nH]3)cc2)cc1 | 90.1%
12 | O=C1c2cccc3c(N4CCN(c5ccccc5)CC4)ccc(c23)C(=O)N1c1cccc(-c2nn(-c3ccccc3)cc2-c2nc3ccccc3s2)c1 | 106%
